DAX1 inh-1: DAX1 (NR0B1) inhibitors, primary screen, cell-based, HEK293, Gal4-DAX1, luciferase luminescence; Nuclear receptor subfamily 0 group B member 1 (Homo sapiens), P51843; HEK293 Gal4-DAX1 luciferase reporter; inhibition, % at 6.75 µM; actives 0.99% (n = 340,000);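 active means inhibition above the mean over all tested compounds plus 3 SD, cut at about 4.2% in these data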;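 further: inhibition shows as a rise in luminescence from relieved DAX1 repression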
Target sequence (P51843 207-470 limits assumed): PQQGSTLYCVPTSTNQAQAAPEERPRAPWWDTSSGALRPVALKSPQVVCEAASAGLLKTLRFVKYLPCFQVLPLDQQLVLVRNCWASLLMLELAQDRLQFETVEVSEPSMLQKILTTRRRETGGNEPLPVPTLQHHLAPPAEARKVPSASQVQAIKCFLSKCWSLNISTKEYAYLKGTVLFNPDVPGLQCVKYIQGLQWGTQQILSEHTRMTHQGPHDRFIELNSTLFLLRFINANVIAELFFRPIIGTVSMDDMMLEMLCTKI
GAA850 FXN act: FXN promoter activators, primary screen, cell-based, luciferase luminescence, HEK293 lucGAA850. HEK293 lucGAA850 FXN promoter luciferase reporter, 24 h; percent of 10 µM SAHA response. activation, % at 6 µM. actives 0.56% (n = 360,000). AID 540364, 2011;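 active means activation above the average of all compounds screened plus 3 SD, cutoff fixed separately per campaign, cut at about 7.5% in these data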
ssDAF-12 act: S. stercoralis DAF-12 nuclear receptor activators, primary screen, cell-based, luminescence, HEK293, GRIP1 co-expression, lit1-tk-luc. Nuclear hormone receptor DAF-12 (Strongyloides stercoralis). HEK293 ssDAF-12/GRIP1 lit1-tk-luc reporter; % of 3 µM dafachronic acid response. activation, % at 6.8 µM. actives 1% (n = 370,000). AID 652126, 2013;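 active means activation above the mean over all tested compounds plus 3 SD, cut at about 0.9% in these data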
DAX1 inh-2: DAX1 (NR0B1) inhibitors on StAR promoter, primary screen, cell-based, luminescence, SF-1 (NR5A1), full-length DAX-1; HEK293T StAR-luciferase reporter, SF-1/DAX-1 repression relief; inhibition, % at 6.8 µM; actives 1.1% (n = 370,000);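 active means inhibition above the mean over all tested compounds plus 3 SD, cut at about 3.6% in these data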;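 further: higher inhibition means more luminescence from relief of DAX-1 repression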
hcDAF-12 act: H. contortus DAF-12 nuclear receptor activators, primary screen, cell-based, luminescence, HEK293, lit1-tk-luc reporter | AID 652067, 2013 | actives 1.4% (n = 370,000) | activation, % at 6.8 µM | HEK293 hcDAF-12 lit1-tk-luc reporter; 0% DMSO, 100% Δ7-dafachronic acid;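 active means activation above the mean of all tested compounds plus 3 SD, cut at about 5.5% in these data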
hgDAF12 agonist: H. glycines DAF-12 receptor agonists, primary screen, cell-based, luminescence, HEK293, GAL4 fusion, UAS-luciferase | Nuclear hormone receptor DAF-12 (Heterodera glycines), GAL4 fusion | actives 1.8% (n = 370,000) | HEK293 GAL4-hgDAF12 UAS-luciferase reporter, agonist luminescence; normalized to butyrate control | activation, % at 6.8 µM;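 active means activation above a cutoff set at the mean of all screened compounds plus 3 SD, cut at about 10% in these data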
GAA30 FXN cntr: GAA30 FXN promoter activators, confirmation, counter-screen for GAA850 frataxin promoter activator project, cell-based, luminescence, HEK293, lucGAA30, triplicate; activation, % at 6 µM; AID 588350, 2011; HEK293 lucGAA30 FXN promoter luciferase, 24 h; DMSO = 0%, 5 µM ipriflavone = 100%; shares compounds with GAA850 FXN act; actives 66% (n = 1,900);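 active means mean activation above the mean of solvent-only control wells plus 3 SD, cut at about 22% in these data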;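 further: counterscreen of GAA850 promoter hits where activity marks nonselective or luminescence artifacts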
FXN GAA850 conf: FXN GAA850 promoter activators in reporter cells, confirmation, cell-based, luminescence, HEK293 lucGAA850, triplicate | actives 86% (n = 1,900) | HEK293 lucGAA850 FXN promoter luciferase reporter, 24 h; 100% = activation by SAHA | shares compounds with GAA850 FXN act | activation, % at 6 µM | AID 588351, 2011;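 active means mean activation above a set limit taken from the primary screen, cut at about 8% in these data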
DAX1 conf: DAX1 (NR0B1) inhibitors relieving SF-1 repression, confirmation, cell-based, luminescence, HEK293T, full-length DAX-1, SF-1 activated StAR promoter. actives 87% (n = 2,400). shares compounds with DAX1 inh-2. HEK293T StAR-promoter luciferase reporter, SF-1/DAX-1 repression. inhibition, % at 6.8 µM. AID 652134, 2013;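 active means inhibition above the average of every tested compound plus 3 SD, cut at about 3.8% in these data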
SF1 mutant ctr: StAR reporter signal changes without DAX1, counter-screen for DAX1 inhibitor project, cell-based, luminescence, AF-2 mutant SF-1, transactivation; shares compounds with DAX1 inh-2; HEK293 StAR-luciferase, SF-1 AF2 mutant; inhibition, % at 6.8 µM; actives 78% (n = 2,400);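 active means inhibition above the mean of all tested compounds plus 3 SD, cut at about 3% in these data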
Hits are given with their value; - = inactive; . = no result given. Sampled rows, rich in hits. Any-hit rate of the full collection: about 4.5%.

SMILES	DAX1 inh-1	GAA850 FXN act	ssDAF-12 act	DAX1 inh-2	hcDAF-12 act	hgDAF12 agonist	GAA30 FXN cntr	FXN GAA850 conf	others
COc1ccc(-c2csc(-c3ccc(C(=O)O)cc3)n2)cc1	-	9.8	-	4.7	-	12	85	37	DAX1 conf=12;SF1 mutant ctr=7.0
CC1=NNC(=O)/C1=C\c1cn(-c2ccccc2)nc1-c1ccccc1	-	8.0	-	-	-	-	-	15
Cc1ccc(CNc2ccc3c(c2)ncn3C(C)(C)C)cc1	6.6	10.0	-	4.1	-	-	106.7	36.6
Cc1cccc(NC(=O)NC2CCCCCCC2)c1	-	7.6	-	5.7	-	-	102	36	DAX1 conf=4.9;SF1 mutant ctr=3.6
C=C[C@@]1(C)CC(=O)[C@]2(O)[C@@]3(C)[C@@H](O)CCC(C)(C)[C@@H]3[C@H](O)[C@H](OC(C)=O)[C@@]2(C)O1	-	16	-	9.6	-	-	-	15	DAX1 conf=22;SF1 mutant ctr=-
O=C(NCCc1ccccc1)OCc1cn(Cc2ccccc2C(F)(F)F)nn1	.	.	-	-	-	-	.	.
O=C(Nc1nc2nccc(-c3ccccc3)n2n1)c1ccc(F)cc1	-	-	-	-	-	-	.	.
O=C(NC1CCCC1)C1c2ccccc2OCC(=O)N1Cc1ccccn1 (stereo unspecified)	.	.	-	-	-	-	.	.
COc1ccc2nc(N3CCN(C(=O)C4COc5ccccc5O4)CC3)sc2c1 (stereo unspecified)	-	9.0	-	7.1	-	-	104	32	DAX1 conf=11;SF1 mutant ctr=5.5
COc1cc(C(=O)Oc2c(CN3CCOCC3)cc(Cl)c3cccnc23)cc(OC)c1OC	-	18.1	.	.	.	.	-	24.5
CCOC(=O)Nc1ccc2c(c1)C(=NNC(=S)NC)c1ccccc1-2	-	14	-	-	-	-	48	20
CCOC(=O)c1csc(NC(=O)C2CCCN(S(=O)(=O)c3ccccc3[N+](=O)[O-])C2)n1 (stereo unspecified)	.	.	-	-	-	-	.	.
O=C(COc1ccc(F)cc1)Nc1ccc2c(c1)OCCO2	-	7.7	-	5.0	-	-	77	22	DAX1 conf=4.2;SF1 mutant ctr=-
COc1ccccc1Nc1ccc(C(=O)NCc2cccs2)cn1	-	-	-	-	-	-	.	.
CCc1ccc(C(=O)NCC2(c3ccccc3)CCOCC2)o1	-	7.8	-	4.6	-	13	95	25	DAX1 conf=6.7;SF1 mutant ctr=3.4
CN(CCOC(=O)c1cc2ccccc2o1)C1CN(Cc2cn(Cc3ccc([N+](=O)[O-])cc3)nn2)S(=O)(=O)C1 (stereo unspecified)	.	.	-	-	-	-	.	.
COC(=O)[C@]12C[C@H](CC(=O)NCc3ccc(C)o3)C(=O)N(CCc3ccc(OC)c(OC)c3)C1=C[C@H](C(C)C)O[C@@H]2C1CC1	.	.	-	-	-	-	.	.
Cc1ccc2ncccc2c1	-	-	-	-	-	-	.	.
Clc1ccccc1-c1nnc(-c2cccnc2)o1	-	-	-	-	-	-	.	.
Clc1ccc(-c2cn3cc(Br)ccc3n2)cc1Cl	-	8.2	3.0	8.0	14	23	71	22	DAX1 conf=13;SF1 mutant ctr=5.2
COc1cc2c(cc1OC)-c1cc(NC3CC3)nc(=O)n1CC2	-	-	-	-	-	-	.	.
CC(=O)c1ccc2oc3ccccc3c(=O)c2c1	-	8.6	-	-	-	-	87.2	32.9
CC(Nc1cc(N2CCNCC2)ccc1[N+](=O)[O-])c1ccccc1 (stereo unspecified)	-	8.5	-	-	-	-	-	-
Cc1cccc(CN2C(=O)N/C(=C/c3cc(C)n(-c4ccccn4)c3C)C2=O)c1	-	-	-	-	-	-	.	.
Cc1ccc(C2(c3ccc(C)cc3)CC2C(=O)Nc2ccc([N+](=O)[O-])cc2O)cc1 (stereo unspecified)	-	-	-	-	-	-	.	.
SMILES	DAX1 inh-1	GAA850 FXN act	ssDAF-12 act	DAX1 inh-2	hcDAF-12 act	hgDAF12 agonist	GAA30 FXN cntr	FXN GAA850 conf	others
CCOC(=O)C1CCN(S(=O)(=O)c2cccc(-c3csc(C)n3)c2)CC1	-	8.4	-	-	-	-	-	-
O=C(C/C=N/OCc1ccc(Cl)cc1Cl)c1ccccc1	-	-	-	-	-	-	.	.
CN(c1ccccc1)c1ccc(/C=C/[N+](=O)[O-])cc1	-	16.2	-	-	-	-	-	-
Cc1c(CN(C)C)c2c(n1C)C(=O)c1ccc(Br)cc1-2	-	11	-	-	-	-	-	18
COc1ccc(-n2c(COc3ccccc3)nnc2SCC(=O)Nc2ccc(OCc3ccccc3)cc2)cc1	.	.	-	-	-	-	.	.
CS(=O)(=O)N1CCC(C(=O)NCC2COc3ccccc3O2)CC1 (stereo unspecified)	.	.	-	-	-	-	.	.
O=C(Nc1ccc2c(c1)OCO2)c1cc(-c2ccccc2Cl)on1	-	-	-	-	-	-	.	.
CCc1nc2ccc(C(=O)N(CC)CCN(C)C)cn2c1N(C)C(=O)c1cccc(OC)c1	.	-	-	-	-	-	.	.
COc1ccc(Cc2c(-c3cccc(Br)c3)nc3cc(C)c(Br)c(C)n23)c(C)c1	.	.	-	-	-	-	.	.
Cc1nn(-c2ccccc2)c(Cl)c1/C=N/NC(=O)c1ccnn1C	-	7.7	-	7.2	-	-	116	42	DAX1 conf=9.4;SF1 mutant ctr=6.4

From PubChem BioAssay
